Columns and labels:
Test in all cases: PBM binding z-score (relative to random genomic background probes); higher = stronger binding; sequences stand for … in GC…GCGATTGACAGCGTAGAATGAAGG
[1] = tested on: FXR:RXRa (NR concentration 270 nM, RXRa partner concentration 90 nM)
Method in brief: (§1)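 Binding z-scores take random background probes as their reference. They come from custom Agilent 4×180K protein-binding microarrays incubated 1 h with ligand-free nuclear receptor dimers, with antibodies against each partner (one per run) detecting binding. Scanned fluorescence was regression-normalized.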

[2] = tested on: LXRa:RXRa (NR concentration 270 nM, RXRa partner concentration 90 nM)
Method in brief: as §1

[3] = tested on: LXRa homodimer (NR concentration 270 nM)
Method in brief: as §1

[4] = tested on: LXRb:RXRa (NR concentration 270 nM, RXRa partner concentration 90 nM)
Method in brief: as §1

[5] = tested on: LXRb homodimer (NR concentration 270 nM)
Method in brief: as §1

[6] = tested on: PPARa:RXRa (NR concentration 270 nM, RXRa partner concentration 90 nM)
Method in brief: as §1

[7] = tested on: PPARg:RXRa (NR concentration 180 nM, RXRa partner concentration 90 nM)
Method in brief: as §1

[8] = tested on: PPARg:RXRa 270nM:90nM, anti-RXR (NR concentration 270 nM, RXRa partner concentration 90 nM)
Method in brief: as §1

[9] = tested on: PPARg:RXRa 30nM:10nM, anti-RXR (NR concentration 30 nM, RXRa partner concentration 10 nM)
Method in brief: as §1

[10] = tested on: PPARg:RXRa 90nM:30nM, anti-RXR (NR concentration 90 nM, RXRa partner concentration 30 nM)
Method in brief: as §1

Sequence	PBM binding z-score [1]	PBM binding z-score [2]	PBM binding z-score [3]	PBM binding z-score [4]	PBM binding z-score [5]	PBM binding z-score [6]	PBM binding z-score [7]	PBM binding z-score [8]	PBM binding z-score [9]	PBM binding z-score [10]
CCGACTGTGGCAAGGTTACCATAACGCACAGCCA	0.166	0.546	-0.172	0.46	-0.922	1.07	1.1	0.984	-0.132	0.352
TCATATAGGTAAAGGTTAAAGTCGAACGATATGA	2.25	3.83	0.888	2.89	0.157	4.34	5.57	5.57	5.06	5.73
TCTTGTAGAACAAGCAGGTTAAGAAAGCCTGAGT	0.0411	-0.117	-0.158	-0.0832	-0.582	0.777	-0.27	1.19	2.58	1.82
TAGCCTAGGTCAGATCGGGCCACTATACGCTATA	2.45	1.34	-0.308	0.919	-0.028	1.65	0.925	0.87	-0.128	0.49
CGGACTGGGGCAGAAAGGTTACCATACCATCCGG	0.574	0.739	-0.05	1.25	-0.31	2.7	2.62	3.46	1.89	2.62
GCTAGTTGGTCAGTAATAGGTCACACACCGGTCG	1.19	1.72	1.74	1.77	0.0415	2.79	1.44	2.52	0.756	1.82
ACTCGGAGGACAAAGGTCAGAGCTACGCCAGTGA	4.09	4.15	1.61	3.4	0.202	4.93	7.6	7.06	5.63	7.83
TCTAGTTGGTCAACGGTCACACACTCGAAATGCG	0.705	0.745	0.892	1.04	0.0272	2.38	3.99	5.35	4.78	5.32
CGACCTAGGTCAGAACAGGACAGTGAAGGATGAT	2.95	1.5	0.143	1.08	-0.535	2.08	1.55	1.2	-0.0187	0.682
TCCTATAGGTAAACAGGTGAAAGTCCGTAAGTTA	0.613	0.51	0.24	0.845	-0.235	2.07	1.63	2.96	3.27	3.17
AGTCGAAGTTCACTAGGTAACGTAAGATTCAGCT	1.2	1.74	0.29	1.03	-0.107	2.81	3.18	3.43	0.891	2.44
ATCGAAAGGTCGAAGATGAGTATACCCACCCGAA	3.83	3.21	0.43	2.41	0.732	4	2.52	2.37	1.04	1.8
TCAGATAGGTAATACAGGTGAAAGTCGGCATCTA	0.862	1.41	0.032	0.889	0.0501	1.72	0.936	2.37	4.15	3.25
CTCGAAAGGTCGGTTGAGGTGAGTATTCGGATAA	2.94	1.75	-0.326	1.32	-0.125	2.56	-0.124	1.15	0.0232	0.23
TCGTGTAGATCAATAGAGGTTAAGAAAGTGCGCT	0.712	3.48	0.576	1.76	-0.163	1.86	0.088	1.57	2.53	2.13
AATACAGGGTCATCGTAGGCTAGAGTACGCACAG	7.1	6.2	2.25	4.59	1.4	6	6.55	5.9	2.52	4.76
ATCGGAAGGTCGTGAGGTGAGTATACAGAAAGGC	2.73	1.85	0.212	1.69	0.0341	3.13	1.68	1.63	0.466	0.932
ACTAGCAGGCCAAGTTGGGGTCACTCAAACAAAG	3.18	3.16	0.123	4.07	-0.00108	4.63	1.63	2.88	0.385	1.96
TCATATAGGTAATTCAGGTGAAAGTCGGCATCTA	1.4	1.17	0.456	1.25	0.393	1.87	1.09	2.58	4.33	3.59

Source: the supplement of paper PMC6555819
